The whole screen tested about 5,500 compounds, of which about 2,000 (36%) were called active. Another 18% or so got no clear call; they are omitted. Rule as the data show it: active = normalized growth mostly below about 0.91 (no sharp cut-off); inconclusive = no clear call, values can overlap the other calls; inactive = mostly above about 0.92. The list shows a part of the results.
Assay: chemical genetic growth profiling, strain panel (AID 1159580);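 also: tested at 20 µM; growth read once vehicle control cultures reached saturation at 30 °C; 1 = growth at the plate median or of vehicle wells; lower values mean less growth of the strain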
Conditions: S. cerevisiae deletion strains, growth OD

Measured: normalized growth

Oc1cc(O)c2c(c1)OC(c1ccc(O)c(O)c1)C(O)C2 (stereo not drawn)
inactive: locus YAL013W, strain DEP1, stronger effect = lower value 1 | locus YAL040C, strain CLN3, stronger effect = lower value 1.01 | locus YCL061C, strain MRC1 (second series), stronger effect = lower value 1 | locus YDR150W, strain NUM1, stronger effect = lower value 1.01 | locus YER002W, strain NOP16, stronger effect = lower value 1.03 | locus YGR078C, strain PAC10, stronger effect = lower value 1.01 | locus YMR263W, strain SAP30, stronger effect = lower value 1 | locus YNL153C, strain GIM3, stronger effect = lower value 1.03 | locus YNL175C, strain NOP13, stronger effect = lower value 1.02 | locus YNL197C, strain WHI3, stronger effect = lower value 1.01 | locus YNL224C, strain SQS1, stronger effect = lower value 1.01 | locus YOR083W, strain WHI5 (second series), stronger effect = lower value 1.02

N=c1ccn2c(n1)OC1C(O)C(CO)OC12 (stereo not drawn)
inactive: locus YAL021C, strain ccr4, stronger effect = lower value 1.01 | locus YAL026C, strain drs2, stronger effect = lower value 1.02 | locus YAL030W, strain snc1, stronger effect = lower value 0.991 | locus YBL061C, strain skt5, stronger effect = lower value 1.01 | locus YBR009C, strain hhf1, stronger effect = lower value 1.01 | locus YBR023C, strain chs3, stronger effect = lower value 0.995 | locus YBR171W, strain sec66, stronger effect = lower value 1.01 | locus YBR231C, strain swc5, stronger effect = lower value 1.01 | locus YBR279W, strain paf1, stronger effect = lower value 1.01 | locus YCL011C, strain gbp2, stronger effect = lower value 1.01 | locus YCL016C, strain dcc1, stronger effect = lower value 1 | locus YCL061C, strain MRC1, stronger effect = lower value 0.986 | locus YCL069W, strain vba3, stronger effect = lower value 1.01 | locus YCR088W, strain abp1, stronger effect = lower value 1.01 | locus YDL005C, strain med2, stronger effect = lower value 0.986 | locus YDL040C, strain nat1, stronger effect = lower value 0.986 | locus YDR001C, strain nth1, stronger effect = lower value 1.01 | locus YDR069C, strain doa4, stronger effect = lower value 1.01 | locus YDR137W, strain rgp1, stronger effect = lower value 1.02 | locus YDR159W, strain sac3, stronger effect = lower value 1 | locus YDR195W, strain ref2 0.976 | locus YDR297W, strain sur2, stronger effect = lower value 0.986 | locus YDR334W, strain swr1, stronger effect = lower value 1 | locus YDR335W, strain msn5, stronger effect = lower value 1 | locus YDR392W, strain spt3, stronger effect = lower value 1.01 | locus YEL003W, strain gim4, stronger effect = lower value 1 | locus YEL037C, strain rad23, stronger effect = lower value 0.995 | locus YEL061C, strain CIN8 (second series), stronger effect = lower value 1.01 | locus YER015W, strain faa2, stronger effect = lower value 1.01 | locus YER016W, strain bim1, stronger effect = lower value 1 | locus YER111C, strain swi4, stronger effect = lower value 0.981 | locus YER155C, strain BEM2 (second series), stronger effect = lower value 1.01 | locus YFR010W, strain ubp6, stronger effect = lower value 0.998 | locus YGL167C, strain pmr1, stronger effect = lower value 1 | locus YGL173C, strain kem1, stronger effect = lower value 0.996 | locus YGL227W, strain vid30, stronger effect = lower value 1.02 | locus YGL240W, strain doc1, stronger effect = lower value 0.978 | locus YGL253W, strain hxk2, stronger effect = lower value 1 | locus YHR013C, strain ard1, stronger effect = lower value 1.01 | locus YHR027C, strain rpn1, stronger effect = lower value 1.01 | locus YHR142W, strain chs7, stronger effect = lower value 1.01 | locus YJL092W, strain hpr5, stronger effect = lower value 1.01 | locus YJL095W, strain BCK1 (second series), stronger effect = lower value 1 | locus YJL115W, strain asf1, stronger effect = lower value 1.01 | locus YJL129C, strain trk1, stronger effect = lower value 1.02 | locus YJL154C, strain vps35, stronger effect = lower value 1 | locus YJL164C, strain tpk1, stronger effect = lower value 1 | locus YJL166W, strain qcr8, stronger effect = lower value 0.982 | locus YKL160W, strain elf1, stronger effect = lower value 1 | locus YKR026C, strain gcn3, stronger effect = lower value 1.02 | locus YKR091W, strain srl3, stronger effect = lower value 1 | locus YLL001W, strain dnm1, stronger effect = lower value 0.998 | locus YLL026W, stronger effect = lower value 1 | locus YLL041C, strain sdh2, stronger effect = lower value 1 | locus YLR027C, strain aat2, stronger effect = lower value 1.01 | locus YLR221C, strain rsa3, stronger effect = lower value 0.993 | locus YLR258W, strain gsy2, stronger effect = lower value 1.01 | locus YLR262C, strain YPT6 (second series), stronger effect = lower value 1.02 | locus YLR320W, strain mms22, stronger effect = lower value 1.01 | locus YLR342W, strain FKS1, stronger effect = lower value 1.01 | locus YLR357W, strain rsc2, stronger effect = lower value 0.946 | locus YLR370C, strain arc18, stronger effect = lower value 1.01 | locus YLR384C, strain iki3, stronger effect = lower value 1 | locus YML120C, strain ndi1, stronger effect = lower value 0.993 | locus YMR058W, strain fet3, stronger effect = lower value 0.998 | locus YMR125W, strain sto1, stronger effect = lower value 0.995 | locus YMR129W, stronger effect = lower value 0.987 | locus YMR205C, strain PFK2, stronger effect = lower value 1.01 | locus YMR231W, strain pep5, stronger effect = lower value 1.01 | locus YNL071W, strain lat1, stronger effect = lower value 1.02 | locus YNL209W, strain ssb2, stronger effect = lower value 1 | locus YNL248C, strain rpa49, stronger effect = lower value 1.01 | locus YNL322C, strain KRE1 (second series), stronger effect = lower value 1.01 | locus YNR049C, strain mso1, stronger effect = lower value 1 | locus YOR001W, strain rrp6, stronger effect = lower value 1.01 | locus YOR070C, strain gyp1, stronger effect = lower value 1.01 | locus YOR080W, strain dia2, stronger effect = lower value 0.996 | locus YOR083W, strain WHI5, stronger effect = lower value 1.01 | locus YOR106W, strain vam3, stronger effect = lower value 1.02 | locus YOR265W, strain rbl2, stronger effect = lower value 0.993 | locus YOR270C, strain vph1, stronger effect = lower value 1.04 | locus YOR290C, strain snf2, stronger effect = lower value 1.01 | locus YPL051W, strain arl3, stronger effect = lower value 1 | locus YPL078C, strain atp4, stronger effect = lower value 0.996 | locus YPL106C, strain sse1, stronger effect = lower value 0.981 | locus YPL240C, strain hsp82, stronger effect = lower value 1.02
